# Reference: the supplement of paper PMC10981050
# Several values for one entry are separate records, joined by “and”; a condition that tells them apart may be missing. Identical values can stand only once. Counter-ions that a name gives are not always drawn.
# Key:
# Assay in all cases: cell viability relative to vehicle control; higher = less cytotoxic
# Settings in all cases: 10 µM
# K562 = system: K562
# Outline: (§1)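 CRISPR-edited mutant clones and isogenic wild-type clones from four leukaemia lines were screened against Selleck bioactive, kinase and epigenetic probe libraries, with identity-inconsistent compounds excluded. Each compound was acoustically dispensed at a single 10 µM dose into 384-well plates holding 2000 cells in 50 µL medium per well. After 48 h the supernatant was removed and CellTiter-Glo luminescence was read. Viability was expressed as percent of the on-plate vehicle control and analysed in Genedata Screener.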
# MARIMO = system: MARIMO
# Outline: as §1
# MOLM14 = system: MOLM14
# Outline: as §1
# OCI-AML2 = system: OCI-AML2
# Outline: as §1
SMILES,cell viability (K562; SRSF2 genotype: SRSF2 P95H/wt),cell viability (K562; SRSF2 genotype: SRSF2 wt/wt) [%],cell viability (MARIMO; SRSF2 genotype: SRSF2 P95H/wt) [%],cell viability (MARIMO; SRSF2 genotype: SRSF2 wt/wt) [%],cell viability (MOLM14; SRSF2 genotype: SRSF2 P95H/wt) [%],cell viability (MOLM14; SRSF2 genotype: SRSF2 wt/wt) [%],cell viability (OCI-AML2; SRSF2 genotype: P95H/wt) [%],cell viability (OCI-AML2; SRSF2 genotype: wt/wt) [%]
NC1(C(=O)N[C@@H](CCO)c2ccc(Cl)cc2)CCN(c2ncnc3[nH]ccc23)CC1,82.6% and 83.6%,79,66.6,67.1,28.5,33.3,59.8,55.8
Fc1ccc(Cn2c(Cl)nc3ccccc32)cc1 [2-Chloro-1-(4-fluorobenzyl)benzimidazole],77.4% and 80.8%,86.5,64.6,64.5,77.2,84,28.5,36.5
Cc1nc(Nc2ncc(C(=O)Nc3c(C)cccc3Cl)s2)cc(N2CCN(CCO)CC2)n1 [Dasatinib Monohydrate],23.6% and 40.6%,28.3,67.5,70.5,38.8,39,33.3,43.3
COc1ccc(CNCc2cccc3ccccc23)cc1,91.6% and 97%,95.1,88.5,97.4,97.4,101,92.4,101
CC(=O)O[C@H]1C[C@@H]2CC[C@@H]3[C@H](CC[C@@]4(C)[C@H]3C[C@H]([N+]3(C)CCCCC3)[C@@H]4OC(C)=O)[C@@]2(C)C[C@@H]1N1CCCCC1 [Vecuronium Bromide],101% and 109%,109,105,103,99.8,101,111,109
O=C(/C=C/c1ccc(O)c2c1[C@H](C(=O)O[C@H](Cc1ccc(O)c(O)c1)C(=O)O)[C@@H](c1ccc(O)c(O)c1)O2)O[C@H](Cc1ccc(O)c(O)c1)C(=O)O [Salvianolic acid B],96.5% and 101%,101,101,108,96.7,103,98.9,97.8
C=C(c1ccc(C(=O)O)cc1)c1cc2c(cc1C)C(C)(C)CCC2(C)C [Bexarotene],84.9% and 95.7%,87.6,85.7,106,89.4,103,33.3,63.5
CN(C)CC(=O)Nc1ccc2[nH]c(=O)c3ccccc3c2c1,97.7% and 93.8%,94.9,100,94.6,89.1,96,91.6,98.4
O=C(O)c1ccc(Br)c(O)c1 [4-Bromo-3-hydroxybenzoic acid],105% and 104%,104,100,110,100,107,99.3,108
CC1(C)C2CCC1(C)C(O)C2 (centres undefined) [Borneol],101% and 89.9%,94.2,89.7,99.5,97.5,99.5,87.9,105
N[C@@]1(C(=O)O)CS(=O)(=O)[C@H]2[C@H](C(=O)O)[C@H]21,104% and 109%,115,107,105,109,113,113,98.1
COc1cn(-c2ccc(-n3cccn3)cc2F)nc(-c2ccnn2-c2ccccc2)c1=O,103% and 105%,99.9,97.5,113,107,107,106,117
CC(C)(C)NCC(O)c1ccc(O)c(CO)c1 (centres undefined) [Salbutamol],104% and 102%,110,108,107,99.4,106,101,97.1
"O=C(c1ccc(F)c(F)c1Nc1ccc(I)cc1F)N1CC(O)([C@@H]2CCCCN2)C1 [Cobimetinib (GDC-0973, RG7420)]",22.4% and 35.4%,35.5,27.5,28.6,29.6,21.1,18.2,26.1
C[C@@H](C(=O)Nc1ccc(Cl)cc1)C1CCC(c2ccnc3ccc(F)cc23)CC1 (some centres undefined),77% and 77.9%,69.6,81,70.5,61.9,76.4,56.8,54.5
Cn1cc(C[C@@H](N)C(=O)O)c2ccccc21 [Indoximod (NLG-8189)],95.8% and 103%,95.7,98.4,103,103,98.9,102,104
COC(=O)C1=C(C)NC(C)=C(C(=O)OCCN2CCN(C(c3ccccc3)c3ccccc3)CC2)C1c1cccc([N+](=O)[O-])c1 (centres undefined) [Manidipine dihydrochloride (CV-4093)],60.3% and 62.1%,53.6,67.1,68.6,55.2,57.7,42.5,46.8
Cc1cc(C(=O)O)n[nH]1,108% and 101%,103,104,111,96.4,111,101,104
O=C[C@H](O)[C@H]1OC(=O)[C@@H](O)[C@H]1O [D-Glucurone],90.4% and 88.2%,86.3,84.2,95.1,88.8,88.3,88.8,94.2

SMILES,cell viability (K562; SRSF2 genotype: SRSF2 P95H/wt),cell viability (K562; SRSF2 genotype: SRSF2 wt/wt) [%],cell viability (MARIMO; SRSF2 genotype: SRSF2 P95H/wt) [%],cell viability (MARIMO; SRSF2 genotype: SRSF2 wt/wt) [%],cell viability (MOLM14; SRSF2 genotype: SRSF2 P95H/wt) [%],cell viability (MOLM14; SRSF2 genotype: SRSF2 wt/wt) [%],cell viability (OCI-AML2; SRSF2 genotype: P95H/wt) [%],cell viability (OCI-AML2; SRSF2 genotype: wt/wt) [%]
C=CCS[S+]([O-])CC=C (centres undefined) [Allicin],92.6% and 104%,91.8,96,84.9,99.8,99.8,89.2,105
CN1c2ccccc2C(=O)Nc2cnc(Nc3ccc(N4CCC(O)CC4)cc3)nc21,16.4% and 22.1%,15.7,69.5,83.9,57.2,39.6,51,49.3
CCN(CC)CC(=O)Oc1ccc(NC(C)=O)cc1 [Propacetamol hydrochloride],90.2% and 83.3%,86.5,94.2,90.2,93.6,94.7,86.4,96.7
CCOC(=O)COc1ccc(/C=C2/SC(=S)NC2=O)cc1OC,90.9% and 94.4%,94.3,88.8,101,2.04,3.45,104,91.8
CCCc1cc(C)[nH]c(=O)c1CNC(=O)c1cc(-c2ccc(N3CCN(C(C)C)CC3)nc2)cc2c1cnn2C(C)C,36.5% and 35%,30.5,81.1,80,49.8,60.8,4.14,31.8
CC(C)OC(=O)OCOP(=O)(CO[C@H](C)Cn1cnc2c(N)ncnc21)OCOC(=O)OC(C)C [Tenofovir Disoproxil Fumarate],92.9% and 94.9%,82.2,79.8,79.2,34.7,28.4,14.3,22.9
O=C(/C=C/c1ccc(CN(CCO)CCc2c[nH]c3ccccc23)cc1)NO [LAQ824 (Dacinostat)],1.15% and 10.3%,2.76,5.99,11.9,0.84,0.58,1.63,2.36
Cc1cccc(-c2nn3c(c2-c2ccnc4ccc(C(N)=O)cc24)CCC3)n1,102% and 98%,99.2,104,103,99.7,96.1,108,108
O=C1C(c2[nH]c3ccccc3c2O)=Nc2ccccc21 [Indigo],105% and 106%,94.6,100,108,93,99.8,90,106
OCc1ccc(O)cc1 [4-Hydroxybenzyl alcohol],108% and 106%,111,98,112,108,109,111,95.3
CCC(=O)Nc1cccc(Oc2nc(Nc3ccc(N4CCN(C)CC4)cc3OC)ncc2Cl)c1,90.9% and 97.3%,90.6,70.3,68.3,39.9,40.7,61.2,59.2
O=C(Nc1ccc([N+](=O)[O-])cc1O)Nc1ccccc1Br,16.9% and 34.5%,33.9,7.34,8.23,13.5,3.38,8.53,10.4
O=C(O)CCCN1CCC(O[C@@H](c2ccc(Cl)cc2)c2ccccn2)CC1 [Bepotastine Besilate],89.5% and 84.3%,84.8,86.5,97.8,90.9,93.3,82.6,86.2
C=C(C)[C@@H]1CC[C@]2(C(=O)O[C@@H]3O[C@H](CO[C@@H]4O[C@H](CO)[C@@H](O[C@@H]5O[C@@H](C)[C@H](O)[C@@H](O)[C@H]5O)[C@H](O)[C@H]4O)[C@@H](O)[C@H](O)[C@H]3O)CC[C@]3(C)[C@H](CC[C@@H]4[C@@]5(C)CC[C@H](O[C@@H]6OC[C@H](O)[C@H](O)[C@H]6O[C@@H]6O[C@@H](C)[C@H](O)[C@@H](O)[C@H]6O)[C@@](C)(CO)[C@@H]5CC[C@]43C)[C@@H]12 [Anemoside B4],93.9% and 103%,92,96.1,110,96.9,97.4,93.2,105
CC(C)=CCC/C(C)=C/Cc1c(O)c(CC=C(C)C)c2c(c1O)C(=O)C1=C[C@@H]3C[C@H]4C(C)(C)O[C@@](C/C=C(/C)C(=O)O)(C3=O)[C@@]14O2 [Gambogenic acid],1.97% and 1.06%,1.12,0.46,0.68,0.23,0.27,0.27,0.82
O=c1c(-c2ccc(O)cc2)coc2cc(O[C@@H]3O[C@H](CO)[C@@H](O)[C@H](O)[C@H]3O)ccc12 [Daidzin],94.3% and 101%,96.3,91.7,104,98,104,93.5,98.4
CCN(CC)CCOC(=O)c1ccc(N)cc1 [Procaine (Novocaine) HCl],98.7% and 100%,95.9,109,112,98.6,99.7,93.2,110
COC(=O)C1=C(C)NC(C)=C(C(=O)OC2CCCN(Cc3ccccc3)C2)C1c1cccc([N+](=O)[O-])c1 (centres undefined) [Benidipine hydrochloride],77.9% and 79.1%,71.8,76.6,84.7,86.3,79.2,81.5,85.9
CC(C)C[C@H](NC(=O)[C@H](Cc1ccccc1)NC(=O)c1cnccn1)B(O)O [Bortezomib (Velcade)],1.99% and 2.21%,1.46,0.39,0.93,0.29,0.31,0.19,0.25
